The values that follow come from PMC7862700, “An all-to-all approach to the identification of sequence-specific readers for epigenetic DNA modifications on cytosine”.

Common to all, as to assay: DAPPL (digital affinity profiling via proximity ligation, sequencing); 10 mM Tris-HCl pH 7.5, 50 mM NaCl, 1 mM DTT, 4% glycerol, room temperature, 30 min; GST-TFs on glutathione beads, 16-mer random dsDNA library, 0.1% formaldehyde crosslink after washing; high values mean tight binding
Holding throughout (settings): protein: recombinant; tags: N-terminal GST; dsDNA, one strand shown

In one test the target is T1, ERF (Homo sapiens, UniProt P50548 1-548).
T1 sequence: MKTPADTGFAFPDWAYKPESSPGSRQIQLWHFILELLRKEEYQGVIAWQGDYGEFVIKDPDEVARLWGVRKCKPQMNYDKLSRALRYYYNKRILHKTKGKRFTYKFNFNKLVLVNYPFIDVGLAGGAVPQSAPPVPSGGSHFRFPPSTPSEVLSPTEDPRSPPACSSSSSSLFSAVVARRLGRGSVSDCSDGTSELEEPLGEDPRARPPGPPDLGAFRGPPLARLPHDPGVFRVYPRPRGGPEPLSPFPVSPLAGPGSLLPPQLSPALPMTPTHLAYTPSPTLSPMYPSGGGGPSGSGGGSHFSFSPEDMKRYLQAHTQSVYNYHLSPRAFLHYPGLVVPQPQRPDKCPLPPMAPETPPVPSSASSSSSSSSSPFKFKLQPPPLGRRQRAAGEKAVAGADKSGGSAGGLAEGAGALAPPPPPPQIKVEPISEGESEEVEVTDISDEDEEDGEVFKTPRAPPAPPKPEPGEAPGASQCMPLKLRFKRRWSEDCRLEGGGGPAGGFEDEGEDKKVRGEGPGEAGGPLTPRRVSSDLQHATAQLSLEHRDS
In outline: (§1)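 Pools were built from human transcription factors expressed in yeast as GST fusions, captured on glutathione beads and DNA-barcoded, along with a tag-only sample. Incubation with 200 nmole of a 16-mer random double-stranded DNA library lasted 30 min at room temperature in Tris/NaCl/DTT/glycerol buffer, and was followed by washing, 0.1% formaldehyde crosslinking, proximity ligation, PCR amplification and Illumina NextSeq500 sequencing. Binding signal is the quotient of each hexamer's read frequency for a factor and its frequency for the tag-only sample.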

The target of the next test is T2, ETV3L (Homo sapiens, UniProt Q6ZN32 1-361).
T2 sequence: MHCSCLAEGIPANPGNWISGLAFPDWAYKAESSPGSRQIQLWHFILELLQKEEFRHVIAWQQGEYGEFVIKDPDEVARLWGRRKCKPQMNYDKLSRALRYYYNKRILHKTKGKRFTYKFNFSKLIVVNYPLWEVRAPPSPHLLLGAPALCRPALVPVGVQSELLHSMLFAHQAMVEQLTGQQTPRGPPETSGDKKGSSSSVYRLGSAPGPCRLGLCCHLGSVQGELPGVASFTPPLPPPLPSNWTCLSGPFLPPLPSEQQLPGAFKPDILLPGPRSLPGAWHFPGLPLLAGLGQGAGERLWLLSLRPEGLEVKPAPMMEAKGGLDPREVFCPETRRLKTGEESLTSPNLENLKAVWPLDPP
In outline: as §1

In a further test the target is T3, ETS2 (Homo sapiens, UniProt P15036 1-469).
T3 sequence: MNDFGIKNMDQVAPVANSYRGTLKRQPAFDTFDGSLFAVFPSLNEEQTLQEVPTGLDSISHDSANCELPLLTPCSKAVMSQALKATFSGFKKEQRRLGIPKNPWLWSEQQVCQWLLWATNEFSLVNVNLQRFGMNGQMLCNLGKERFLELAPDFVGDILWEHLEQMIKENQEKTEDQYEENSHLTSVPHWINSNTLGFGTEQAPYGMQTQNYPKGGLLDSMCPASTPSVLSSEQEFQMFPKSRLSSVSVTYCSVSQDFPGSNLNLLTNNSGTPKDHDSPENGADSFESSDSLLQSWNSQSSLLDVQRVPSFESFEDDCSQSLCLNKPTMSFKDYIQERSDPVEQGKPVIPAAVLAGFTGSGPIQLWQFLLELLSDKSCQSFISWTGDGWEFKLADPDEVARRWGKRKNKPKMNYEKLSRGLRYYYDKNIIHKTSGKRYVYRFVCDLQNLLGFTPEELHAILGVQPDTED
A digest of the protocol:
as §1

Another test addresses T4, SPDEF (Homo sapiens, UniProt O95238 1-335).
T4 sequence: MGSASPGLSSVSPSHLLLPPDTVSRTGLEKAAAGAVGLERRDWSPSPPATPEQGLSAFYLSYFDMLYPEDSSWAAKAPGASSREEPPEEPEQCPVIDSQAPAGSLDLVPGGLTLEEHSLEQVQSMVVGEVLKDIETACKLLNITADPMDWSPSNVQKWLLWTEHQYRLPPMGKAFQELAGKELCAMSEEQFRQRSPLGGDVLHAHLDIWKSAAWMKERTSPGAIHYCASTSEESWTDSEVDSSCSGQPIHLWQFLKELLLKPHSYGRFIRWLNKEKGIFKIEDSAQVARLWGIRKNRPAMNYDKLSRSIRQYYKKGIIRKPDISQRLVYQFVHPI
A digest of the protocol:
as §1

The target in a further test is T5, ETV7 (Homo sapiens, UniProt Q9Y603 1-341).
T5 sequence: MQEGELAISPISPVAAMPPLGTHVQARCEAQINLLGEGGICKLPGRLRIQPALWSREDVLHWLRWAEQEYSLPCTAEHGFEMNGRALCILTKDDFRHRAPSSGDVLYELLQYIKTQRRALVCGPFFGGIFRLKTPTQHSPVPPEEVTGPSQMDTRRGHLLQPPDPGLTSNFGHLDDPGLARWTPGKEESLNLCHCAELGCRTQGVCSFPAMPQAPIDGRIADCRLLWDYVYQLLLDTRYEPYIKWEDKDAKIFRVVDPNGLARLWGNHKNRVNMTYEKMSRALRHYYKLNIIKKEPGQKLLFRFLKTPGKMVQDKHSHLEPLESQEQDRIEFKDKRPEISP
A digest of the protocol:
as §1

Another test concerns the target T6, ELF5 (Homo sapiens, UniProt Q9UKW6-2 1-255).
T6 sequence: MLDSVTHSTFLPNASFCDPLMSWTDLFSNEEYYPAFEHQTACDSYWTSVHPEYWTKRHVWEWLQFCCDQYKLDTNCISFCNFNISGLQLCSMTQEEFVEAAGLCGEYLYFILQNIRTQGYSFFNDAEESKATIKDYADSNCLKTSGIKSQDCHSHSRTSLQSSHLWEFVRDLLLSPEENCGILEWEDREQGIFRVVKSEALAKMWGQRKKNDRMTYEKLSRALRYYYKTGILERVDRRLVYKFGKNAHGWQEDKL
A digest of the protocol:
as §1

A further test concerns the target T7, ETV3 (Homo sapiens, UniProt P41162-2 1-143).
T7 sequence: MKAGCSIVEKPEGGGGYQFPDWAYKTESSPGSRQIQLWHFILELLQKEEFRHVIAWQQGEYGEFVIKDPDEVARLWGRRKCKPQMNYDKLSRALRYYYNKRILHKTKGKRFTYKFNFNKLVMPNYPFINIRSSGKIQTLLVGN
A digest of the protocol: as §1

The target of another test is ETV6 (Homo sapiens, UniProt P41212 1-452). A digest of the protocol:
as §1

Chain of ETV6 (P41212 whole entry): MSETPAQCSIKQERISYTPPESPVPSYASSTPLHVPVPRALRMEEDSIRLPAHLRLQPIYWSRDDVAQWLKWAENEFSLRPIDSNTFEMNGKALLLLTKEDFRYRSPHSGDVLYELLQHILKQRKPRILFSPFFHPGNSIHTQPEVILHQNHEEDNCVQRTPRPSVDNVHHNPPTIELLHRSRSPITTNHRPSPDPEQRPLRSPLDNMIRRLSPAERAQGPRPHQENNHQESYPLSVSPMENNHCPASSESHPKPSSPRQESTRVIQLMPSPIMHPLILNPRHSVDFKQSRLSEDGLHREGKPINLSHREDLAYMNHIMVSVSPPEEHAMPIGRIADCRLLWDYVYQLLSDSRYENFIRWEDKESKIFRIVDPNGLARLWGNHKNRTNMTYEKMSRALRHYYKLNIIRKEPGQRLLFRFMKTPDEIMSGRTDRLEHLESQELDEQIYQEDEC

Regarding CCGGGT, the binding signal in the test with ERF was 1.1 fold enrichment (6-mer frequency, TF over GST control); with ETV3L it was 1.04 fold enrichment (6-mer frequency, TF over GST control); in the test with ETS2, 1.24 fold enrichment (6-mer frequency, TF over GST control); with SPDEF, 1.79 fold enrichment (6-mer frequency, TF over GST control); with ETV7 it was 1.13 fold enrichment (6-mer frequency, TF over GST control); with ELF5 it was 1.55 fold enrichment (6-mer frequency, TF over GST control). Besides, the binding signal was 1.21 fold enrichment (6-mer frequency, TF over GST control) with ETV3 and 1.21 fold enrichment (6-mer frequency, TF over GST control) with ETV6.

As for TGTTCG, the binding signal with ERF was 1.2 fold enrichment (6-mer frequency, TF over GST control); with ETV3L, 1.01 fold enrichment (6-mer frequency, TF over GST control); with ETS2, 1.15 fold enrichment (6-mer frequency, TF over GST control); with SPDEF, 1.03 fold enrichment (6-mer frequency, TF over GST control); with ETV7, 1.15 fold enrichment (6-mer frequency, TF over GST control); with ELF5 it was 1.03 fold enrichment (6-mer frequency, TF over GST control). Moreover, the binding signal with ETV3 is 1.01 fold enrichment (6-mer frequency, TF over GST control).

Regarding CCCTCA, the binding signal with ERF is 1.18 fold enrichment (6-mer frequency, TF over GST control); with ETV3L it was 1.18 fold enrichment (6-mer frequency, TF over GST control); with ETS2 it was 1.14 fold enrichment (6-mer frequency, TF over GST control); with SPDEF, 1.2 fold enrichment (6-mer frequency, TF over GST control); with ETV7 it was 1.07 fold enrichment (6-mer frequency, TF over GST control); with ELF5, 1.14 fold enrichment (6-mer frequency, TF over GST control). Further, the binding signal with ETV3 is 1.12 fold enrichment (6-mer frequency, TF over GST control); with ETV6, 1.09 fold enrichment (6-mer frequency, TF over GST control).

Turning to TGAAAA, the binding signal in the test with ERF is 1.04 fold enrichment (6-mer frequency, TF over GST control); with ETV3L, 1.07 fold enrichment (6-mer frequency, TF over GST control); with ETS2, 1.11 fold enrichment (6-mer frequency, TF over GST control); with SPDEF, 1.01 fold enrichment (6-mer frequency, TF over GST control); in the test with ETV7, 1.07 fold enrichment (6-mer frequency, TF over GST control); with ELF5 it was 1.06 fold enrichment (6-mer frequency, TF over GST control).

In the case of CGTAAC, the binding signal with ERF was 1.09 fold enrichment (6-mer frequency, TF over GST control); with ETV3L, 1.08 fold enrichment (6-mer frequency, TF over GST control); in the test with ETS2, 1.15 fold enrichment (6-mer frequency, TF over GST control); with SPDEF, 1.17 fold enrichment (6-mer frequency, TF over GST control); with ETV7, 1.07 fold enrichment (6-mer frequency, TF over GST control); with ELF5 it was 1.12 fold enrichment (6-mer frequency, TF over GST control). Moreover, the binding signal with ETV3 is 1.16 fold enrichment (6-mer frequency, TF over GST control); with ETV6, 1.06 fold enrichment (6-mer frequency, TF over GST control).

In the case of TCGCAC, the binding signal with ERF was 1.06 fold enrichment (6-mer frequency, TF over GST control); with ETV3L, 1.06 fold enrichment (6-mer frequency, TF over GST control); with ETS2 it was 1.04 fold enrichment (6-mer frequency, TF over GST control); in the test with SPDEF, 1.05 fold enrichment (6-mer frequency, TF over GST control); with ETV7 it was 1.03 fold enrichment (6-mer frequency, TF over GST control); with ELF5, 1.06 fold enrichment (6-mer frequency, TF over GST control). Moreover, the binding signal in the test with ETV3 is 1.07 fold enrichment (6-mer frequency, TF over GST control).

For the sequence CCAACA, the binding signal in the test with ERF is 1.05 fold enrichment (6-mer frequency, TF over GST control); with ETV3L, 1.01 fold enrichment (6-mer frequency, TF over GST control); with ETS2, 1.03 fold enrichment (6-mer frequency, TF over GST control); in the test with SPDEF, 1.06 fold enrichment (6-mer frequency, TF over GST control); in the test with ETV7 it was 1.05 fold enrichment (6-mer frequency, TF over GST control); with ELF5 it was 1.01 fold enrichment (6-mer frequency, TF over GST control). In addition, the binding signal with ETV3 is 1.1 fold enrichment (6-mer frequency, TF over GST control).

Turning to TTGGGT, the binding signal with ERF is 1.27 fold enrichment (6-mer frequency, TF over GST control); in the test with ETV3L, 1.1 fold enrichment (6-mer frequency, TF over GST control); in the test with ETS2 it was 1.03 fold enrichment (6-mer frequency, TF over GST control); with SPDEF, 1.04 fold enrichment (6-mer frequency, TF over GST control); with ETV7, 1.08 fold enrichment (6-mer frequency, TF over GST control); with ELF5 it was 1.08 fold enrichment (6-mer frequency, TF over GST control).

Consider TGCACG, for which the binding signal with ERF was 1.11 fold enrichment (6-mer frequency, TF over GST control); in the test with ETV3L it was 1.1 fold enrichment (6-mer frequency, TF over GST control); in the test with ETS2, 1.15 fold enrichment (6-mer frequency, TF over GST control); in the test with SPDEF, 1.11 fold enrichment (6-mer frequency, TF over GST control); with ETV7, 1.19 fold enrichment (6-mer frequency, TF over GST control); with ELF5, 1.02 fold enrichment (6-mer frequency, TF over GST control). The binding signal in the test with ETV3 is 1.13 fold enrichment (6-mer frequency, TF over GST control); with ETV6, 1.06 fold enrichment (6-mer frequency, TF over GST control).
